Test results taken from PubChem BioAssay (EPA / NIEHS).
Values joined by “and” are separate entries in the source; they are usually repeats but may differ in a detail not shown here. Equal values may be shown once. The source holds several records for some structures; these can differ, active in one and inactive in another. Active and inactive are the calls of the source. Rule for the calls: active = hit-call score of the fitted dose curve at least 0.9, where 1 is the maximum; inactive = score below 0.9.

Tests used:
Settings in all cases: mRNA level, 48 h; actives raise or lower the signal
[1] = read-out: Fatty Acid-Binding Protein 1 (FABP1), FABP1 (gene 2168); test: LTEA_HepaRG_FABP1: Life Technologies and Expression Analysis (LTEA) Assay for Fatty Acid-Binding Protein 1 (FABP1) using HepaRG (AID 2283494)
Summary of the method: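 Differentiated human HepaRG cells exposed 48 h in serum-free induction medium to eight half-log concentrations up to 100 uM (0.5% DMSO), duplicate. FABP1 mRNA by qRT-PCR, normalised to ACTB, GAPDH, POLR2A; bidirectional fitting against DMSO.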

[2] = read-out: Glutathione S-Transferase (GSTA2), GSTA2 (gene 2939); test: LTEA_HepaRG_GSTA2: Life Technologies and Expression Analysis (LTEA) Assay for Glutathione S-Transferase (GSTA2) using HepaRG (AID 2283497)
Summary of the method: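 Differentiated human HepaRG cells were exposed in duplicate for 48 h in serum-free induction medium, 8 points from 100 uM top in half-log steps, 0.5% DMSO. GSTA2 mRNA was measured by TaqMan qRT-PCR, normalized to ACTB, GAPDH and POLR2A; bidirectional fit versus DMSO.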

[3] = read-out: Glutamate-cysteine ligase catalytic (GCLC), GCLC (gene 2729); test: LTEA_HepaRG_GCLC: Life Technologies and Expression Analysis (LTEA) Assay for Glutamate-cysteine ligase catalytic (GCLC) using HepaRG (AID 2283498)
Summary of the method: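 Differentiated HepaRG cells exposed 48 h in serum-free induction medium, eight-point half-log series topping at 100 uM in 0.5% DMSO, duplicates. GCLC mRNA by qRT-PCR normalized to ACTB, GAPDH and POLR2A, fitted bidirectionally versus DMSO.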

[4] = read-out: growth arrest and DNA damage 45 (GADD45G), GADD45G (gene 10912); test: LTEA_HepaRG_GADD45G: Life Technologies and Expression Analysis (LTEA) Assay for growth arrest and DNA damage 45 (GADD45G) using HepaRG (AID 2283499)
Summary of the method: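 GADD45G transcript level by qRT-PCR (housekeeping-normalized: ACTB, GAPDH, POLR2A) after 48 h chemical treatment of a single HepaRG lot in serum-free induction medium; eight-point half-log series up to 100 uM in 0.5% DMSO, duplicates, up- or down-regulation scored.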

[5] = read-out: Glutamate-cysteine ligase regulatory (GCLM), GCLM (gene 2730); test: LTEA_HepaRG_GCLM: Life Technologies and Expression Analysis (LTEA) Assay for Glutamate-cysteine ligase regulatory (GCLM) using HepaRG (AID 2283500)
Summary of the method: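 Differentiated human HepaRG cells exposed 48 h in serum-free induction medium to 8-point half-log concentrations (top 100 uM, 0.5% DMSO), in duplicate. GCLM mRNA quantified by qRT-PCR, normalized to ACTB, GAPDH, POLR2A; bidirectional fitting versus DMSO.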

[6] = read-out: Glutathione S-transferase M3 (GSTM3), GSTM3 (gene 2947); test: LTEA_HepaRG_GSTM3: Life Technologies and Expression Analysis (LTEA) Assay for Glutathione S-transferase M3 (GSTM3) using HepaRG (AID 2283501)
Summary of the method: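 GSTM3 transcript levels came from Fluidigm TaqMan qRT-PCR normalized to three housekeeping genes, fitted in both directions against DMSO. HepaRG cultures received chemicals for 48 h in serum-free induction medium (0.5% DMSO), 8 half-log concentrations up to 100 uM, duplicate.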

[7] = read-out: Heat shock 70 kDa protein 1 (HSPA1A), gene 3303; test: LTEA_HepaRG_HSPA1A: Life Technologies and Expression Analysis (LTEA) Assay for Heat shock 70 kDa protein 1 (HSPA1A) using HepaRG (AID 2283502)
Summary of the method: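 Differentiated human HepaRG cells in serum-free induction medium were exposed in duplicate for 48 h to eight concentrations (top 100 uM, half-log steps, 0.5% DMSO). HSPA1A mRNA was quantified by qRT-PCR, normalized to ACTB, GAPDH and POLR2A, and fitted bidirectionally against DMSO.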

CYP3A5 (gene 1577) = test: LTEA_HepaRG_CYP3A5: Life Technologies and Expression Analysis (LTEA) Assay for CYP3A5 using HepaRG (AID 2283493)
Summary of the method: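 Differentiated HepaRG cells in serum-free induction medium were dosed 48 h with test chemicals (8-point half-log series, top 100 uM, 0.5% DMSO, duplicate). CYP3A5 mRNA measured by qRT-PCR, normalized to ACTB, GAPDH, POLR2A; bidirectional fit versus DMSO.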

[8] = read-out: Cytochrome P450 4A22 (Homo sapiens) (UniProt Q5TCH4); test: LTEA_HepaRG_CYP4A22: Life Technologies and Expression Analysis (LTEA) Assay for Cytochrome P450 4A22 (CYP4A22) using HepaRG (AID 2283495)
Summary of the method: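 Gene expression measured by qRT-PCR against three housekeeping genes (ACTB, GAPDH, POLR2A), with gain or loss fitted relative to 0.5% DMSO vehicle. HepaRG cultures received 48 h chemical treatment, top concentration 100 uM, half-log steps, duplicate wells.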

[9] = read-out: Cytochrome P450 7A1 (Homo sapiens) (UniProt P22680); test: LTEA_HepaRG_CYP7A1: Life Technologies and Expression Analysis (LTEA) Assay for Cytochrome P450 7A1 (CYP7A1) using HepaRG (AID 2283496)
Summary of the method: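 Gene expression endpoint in human HepaRG liver cells treated for 48 h with test chemicals (up to 100 uM, 0.5% DMSO). Values come from bidirectional concentration-response fitting versus DMSO.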

Measured: AC50

C[C@@H]1C[C@@H]([C@H](O)CC2CC(=O)NC(=O)C2)C(=O)[C@@H](C)C1
active: [1] 13.2 µM | [2] 26.6 µM | [3] 33.3 µM | [4] 2.24 µM | [5] 17.9 µM | [6] 5.85 µM | [7] 30.6 µM

NC(=O)O
inactive: all assays above

ClCC(Cl)CCl
inactive: all assays above

O=C(O)C(F)(F)C(F)(F)C(F)(F)C(F)(F)C(F)(F)C(F)(F)F
active: [1] 22.5 µM | [8] 21.4 µM
inactive: all other assays above

C=CC(=O)OCCCCCC(C)C
inactive: all assays above

CC(C)(OO)c1ccccc1
inactive: all assays above

Cc1ccccc1N
inactive: all assays above

CCN1CCC2(CC1)COc1cc3c(cc12)N(C(=O)c1ccc(-c2ccc(-c4nnc(C)o4)cc2C)cc1)CC3
active: CYP3A5 (gene 1577) 16 µM | [1] 21.9 µM | [2] 75.2 µM | [3] 25.4 µM | [4] 74 µM | [5] 26.8 µM | [7] 16.6 µM
inactive: [8] | [9] | [6]

CN(C)N=O
inactive: all assays above

COc1cc(-c2ccc(N)c(OC)c2)ccc1N
inactive: CYP3A5 (gene 1577) | [9] | [2] | [3] | [4] | [5] | [6] | [7]
active: [1] 46.3 µM and 32.8 µM | [8] 38.3 µM and 50 µM | [9] 57.4 µM | [5] 50 µM | [7] 75 µM

O=C1C2(Cl)C3(Cl)C4(Cl)C(Cl)(Cl)C5(Cl)C3(Cl)C1(Cl)C5(Cl)C24Cl (configuration not stated)
inactive: [6]
active: CYP3A5 (gene 1577) 92.4 µM | [1] 93.5 µM | [8] 24.1 µM | [9] 20.6 µM | [2] 22.9 µM | [3] 93.3 µM | [4] 59 µM | [5] 88.5 µM | [7] 91.9 µM

O=[N+]([O-])c1ccc(O)c([N+](=O)[O-])c1
active: CYP3A5 (gene 1577) 10.6 µM | [1] 18.7 µM | [8] 27.8 µM | [9] 25.6 µM | [2] 17 µM | [4] 90.6 µM | [5] 12.2 µM | [6] 12.7 µM
inactive: [7]

Oc1cccc2cccnc12
inactive: all assays above

O=C(O)C(Cl)(Cl)Cl
inactive: all assays above

CCOP(=S)(OCC)SCSP(=S)(OCC)OCC
inactive: [2] | [5] | [6] | [7]
active: CYP3A5 (gene 1577) 0.236 µM | [1] 12.1 µM | [8] 0.0742 µM | [9] 9.92 µM | [3] 0.0663 µM | [4] 1.49 µM

CCC(=O)C(CC(C)N(C)C)(c1ccccc1)c1ccccc1 (configuration not stated)
active: [6] 36.2 µM
inactive: all other assays above

CCCCCCCCc1ccc(O)cc1
active: [1] 71.8 µM
not listed: [8] | [9]
inactive: all other assays above

ClC1(Cl)C2(Cl)C3(Cl)C4(Cl)C(Cl)(Cl)C5(Cl)C3(Cl)C1(Cl)C5(Cl)C24Cl (configuration not stated)
active: [1] 3.49 µM
inactive: all other assays above

CCOP(=S)(OCC)Oc1nc(Cl)c(Cl)cc1Cl
active: [1] 50 µM | [9] 50 µM
inactive: all other assays above

O=c1[nH]c(=O)[nH]c(=O)[nH]1
inactive: all assays above

O=C(Nc1ccc2[nH]ccc2c1)c1cc2cc(F)ccc2n1Cc1cccc(F)c1
active: CYP3A5 (gene 1577) 92.9 µM | [1] 23.9 µM | [8] 22.3 µM | [9] 30.7 µM | [2] 31.2 µM | [3] 23.6 µM | [5] 27.8 µM | [7] 90.7 µM
inactive: [4] | [6]

Cn1sc(Cl)cc1=O
inactive: all assays above

O=C(O)C(F)(F)C(F)(F)C(F)(F)C(F)(F)C(F)(F)C(F)(F)C(F)(F)C(F)(F)C(F)(F)C(F)(F)F
active: CYP3A5 (gene 1577) 21.4 µM | [9] 46.5 µM | [2] 47.8 µM
inactive: all other assays above

CCC(C)(C)c1ccc(O)c(C(C)(C)CC)c1
inactive: all assays above

C[C@]12CCC(=O)C[C@@H]1CC[C@@H]1[C@@H]2CC[C@]2(C)[C@@H](O)CC[C@@H]12
active: [8] 28.8 µM
inactive: all other assays above

CC(C)(C)CC(C)(C)c1ccc(O)cc1
active: [8] 50 µM
inactive: all other assays above

CC12CC1(C)C(=O)N(c1cc(Cl)cc(Cl)c1)C2=O (configuration not stated)
active: [1] 9.46 µM | [9] 16.9 µM
not listed: [8]
inactive: all other assays above

C=C(C)C(=O)[O][Sn]([CH2]CCC)([CH2]CCC)[CH2]CCC
active: CYP3A5 (gene 1577) 4.68 µM | [3] 4.01 µM | [4] 1.21 µM | [5] 88.7 µM | [7] 89.6 µM
inactive: [1] | [2] | [6]

CC(C)(c1ccccc1)c1ccc(O)c(C(C)(C)c2ccccc2)c1
active: [1] 48.7 µM | [8] 70.4 µM | [9] 58.2 µM | [5] 50 µM | [7] 50 µM
inactive: CYP3A5 (gene 1577) | [2] | [3] | [4] | [6]

CC(=O)[O][Hg][c]1ccccc1
active: CYP3A5 (gene 1577) 11 µM | [1] 13 µM | [2] 25.4 µM | [3] 23.1 µM | [4] 82.8 µM | [5] 23 µM | [7] 50 µM
inactive: [6]

CC(C)(C)c1cc(O)ccc1O
inactive: all assays above
